From PubChem BioAssay (EPA / NIEHS) come the findings set out here.

Several values for one entry are separate records, joined by “and”; a condition that tells them apart may be missing. Equal values may be shown once. Activity calls are given as the source filed them. Rule for the calls: active = hit-call score of the fitted dose curve at least 0.9, where 1 is the maximum; inactive = score below 0.9.

Broadly, the AC50 is the concentration giving half of the maximal activity seen.

Read-out in this experiment: Monokine induced gamma interferon (MIG), CXCL9 (gene 4283)
As to the kind of experiment: BSK_SAg_MIG: BioMAP Diversity Plus: SAg Assay for Monokine induced gamma interferon (MIG) Biomarker Activity (AID 2283092). To be noted: primary human HUVEC with PBMC; actives raise or lower the signal. As to the method:
BSK_SAg is a cell-based, multiplexed-readout assay that uses umbilical vein endothelium and peripheral blood mononuclear cells, a human vascular primary cell co-culture, with measurements taken at 24 hours after chemical dosing in a 96-well plate.BSK_SAg_MIG is an assay component measured in the BSK_SAg assay. It measures MIG antibody related to regulation of gene expression using ELISA technology.Data from the assay component BSK_SAg_MIG was analyzed into 1 assay endpoint. This assay endpoint, BSK_SAg_MIG, was analyzed with bidirectional fitting relative to DMSO as the negative control and baseline of activity. Using a type of binding reporter, gain or loss-of-signal activity can be used to understand changes in the signaling as they relate to the gene CXCL9. Furthermore, this assay endpoint can be referred to as a primary readout, because this assay has produced multiple assay endpoints where this one serves a signaling function. To generalize the intended target to other relatable targets, this assay endpoint is annotated to the cytokine intended target family, where the subfamily is chemotactic factor.
The levels of cell surface (or secreted, indicated by the prefix "s") biomarker endpoints were measured by ELISA. Overt cytotoxicity to cells in confluent adherent cultures (all systems other than the BT system) was assessed by measuring total protein levels using sulforhodamine B (SRB) staining in parallel cultures at the time of biomarker measurements, indicated as SRB endpoints. For proliferation assays for adherent cell types, individual cell types are cultured at sub-confluence and relative cell numbers quantified by SRB staining at time points optimized for each system (48 h: 3C and CASM3C systems; 72 h: BT and HDF3CGF systems; 96 h: SAg system). SRB was performed by staining cells with 0.1% SRB after fixation with 10% TCA and reading wells at 560 nm.Viability and proliferation of PBMC (T cells) was quantified by Alamar Blue reduction for the SAg and BT systems. For PBMC viability (referred to as PBMC Cytotoxicity within the assay endpoint names), cells were plated (75,000/well in a 96-well plate) and then chemical samples added for 1 h before addition of activators, SEB and TSST-1 (20 ng/mL final concentration each). Cells were incubated for 90 h. Then, Alamar Blue (20 uL/well) (Invitrogen, Cat DAL1100) was added for 6 h, and the plates were read with a fluorescence microplate reader at 546/580 nm (excitation/emission). For PBMC proliferation, cells were plated and activated as above but incubated for only 16 h prior to addition of Alamar Blue. Plates were read after 6 h.
With `O=S(=O)(O)CCC(F)(F)C(F)(F)C(F)(F)C(F)(F)F`, the result was inactive. Regarding `NS(=O)(=O)C(F)(F)C(F)(F)C(F)(F)C(F)(F)C(F)(F)C(F)(F)F`, the result was inactive.

For the molecule `Nc1cc([N+](=O)[O-])cc(Cl)c1O`, the result was inactive.

On to `CC1=CC2C3C=CC(C3)C2C1C` (stereo not given), for which the result was inactive. Consider `COC(F)(C(F)F)C(F)(F)F` (stereo not given), for which the outcome was inactive.

On to `O=C=Nc1cccc2c(N=C=O)cccc12`, for which the result was inactive.

In the case of `OCC(F)(F)C(F)(F)C(F)(F)C(F)(F)C(F)(F)C(F)(F)CO`, the result was inactive.

As to `CCOC(C=C(C)CCC=C(C)C)OCC`, the result was inactive. The same measure, in the same setting: for `O=C(Cl)C(F)(F)C(F)(F)C(F)(F)C(F)(F)C(F)(F)C(F)(F)C(F)(F)F` the value was “inactive”. Turning to `CNS(=O)(=O)C(F)(F)C(F)(F)C(F)(F)C(F)(F)C(F)(F)C(F)(F)C(F)(F)C(F)(F)F`, the result was inactive. On the same count and under the same terms, for `OCC(F)(F)C(F)(F)C(F)(F)C(F)(F)C(F)(F)C(F)(F)C(F)(F)C(F)(F)CO` the value was “inactive”. As for `Cc1cc(O)c(C(C)(C)C)cc1C(C)(C)C`, the AC50 is 10.2 µM (active).

For the molecule `OCCCC(F)(F)C(F)(F)C(F)(F)C(F)(F)C(F)(F)C(F)(F)C(F)(F)C(F)(F)F`, the AC50 was 53.4 µM (active) and 53.2 µM (active). As for `O=C(O)C(F)(F)C(F)(F)C(F)(F)C(=O)O`, the outcome was inactive. Still for that read-out and setting: for `NC(=O)C(F)(F)C(F)(F)C(F)(F)C(F)(F)C(N)=O` the value was “inactive”. Same read-out and setting: then `OCC(F)(F)C(F)(F)C(F)(F)CO`, with “inactive”.

Regarding `CCN=C1C=CC(=C(c2ccc(N(CC)CC)cc2)c2ccc(N(CC)CC)cc2)c2ccccc21`, the AC50 is 1.82 µM (active) and 1.55 µM (active).

As for `NCC(F)(F)C(F)(F)C(F)(F)C(F)(F)C(F)(F)C(F)(F)F`, the result was inactive. On the same count and under the same terms, then `Cc1ccc(O)c(-n2nc3ccccc3n2)c1`, with “inactive”. Consider `NC(=O)C(F)(F)C(F)(F)C(F)(F)C(F)F`, for which the result was inactive. For `Brc1nc2ccccc2s1`, the outcome was inactive.

On to `CC(C)(C)c1cc(CCC(=O)NCCCCCCNC(=O)CCc2cc(C(C)(C)C)c(O)c(C(C)(C)C)c2)cc(C(C)(C)C)c1O`, for which the outcome was inactive. `C=CC(=O)OCC(F)(F)C(F)(F)C(F)(F)COC(=O)C=C`: the AC50 is 19.3 µM (active) and 18.6 µM (active).

In the case of `O=C(c1ccccc1)c1ccc(O)cc1O`, the result was inactive. Same read-out and setting: for `C=CC(=O)OCC(F)(F)C(F)(F)C(F)(F)C(F)(F)C(F)(F)C(F)(F)C(F)(F)C(F)F` the value was “inactive”. Still for that read-out and setting: for `NC(=O)C(F)(F)C(F)(F)C(F)(F)C(F)(F)C(F)(F)C(F)(F)C(F)(F)F` the value was “inactive”; for `O=C(O)CCC(F)(F)C(F)(F)C(F)(F)F`, “inactive”. On to `Cc1ccc(S(=O)(=O)C(I)I)cc1`, for which the AC50 was 6.86 µM (active). For the molecule `O=C(O)C(F)(F)OC(F)(F)C(F)(F)OC(F)(F)C(F)(F)OC(F)(F)F`, the result was inactive. Still for that read-out and setting: then `CCN(CC)c1ccc2c(c1)Oc1cc(N(CC)CC)ccc1C21OC(=O)c2ccccc21`, with “inactive”; and `FC(F)(F)C(F)(F)C(F)(F)C(F)(F)C(F)(F)C(F)(F)CC[Si](Cl)(Cl)Cl`, with “inactive”; and `Cc1cnccn1`, with “inactive”. Still for that read-out and setting: then `C[C@]12CC[C@H]3C(=CCc4cc(O)ccc43)[C@@H]1CCC2=O`, with “inactive”. Turning to `C=CC(=O)OCCC(F)(F)C(F)(F)C(F)(F)C(F)(F)F`, the result was inactive. With `OCC(O)CC(F)(F)C(F)(F)C(F)(F)C(F)(F)F` (stereo not given), the result was inactive. On the same count and under the same terms, for `CCN(CC)c1ccc(C=O)c(O)c1` the value was “inactive”; for `OC(O)C(F)(F)C(F)(F)F`, “inactive”; for `CCN(CC)c1ccc(N=Nc2ccccc2)cc1`, “inactive”.

Consider `O=C(O)C(F)(F)C(F)(F)C(F)(F)OC(F)(C(F)(F)F)C(F)(F)F`, for which the outcome was inactive.

Consider `O=C(Cl)C(F)(F)C(F)(F)C(F)(F)C(F)(F)C(F)(F)C(F)(F)F`, for which the outcome was inactive.
